“And” between values parts separate entries of the source, which are not always exact repeats. Identical values can stand only once. Inconclusive results are not listed. A structure can be active in one record and inactive in another. The source made the active and inactive calls. The calls were made as follows: active = hit-call score of the fitted dose curve at least 0.9, where 1 is the maximum; inconclusive = response in the unintended direction; inactive = score below 0.9.
Test: Tanguay_ZF_120hpf_PFIN_legacy: (Legacy) Oregon State University Tanguay Lab 120 Hour Post-fertilization zebrafish Assay for Pectoral Fin Malformation (AID 2283648);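 also: each larva judged yes or no for fin defect by brightfield with dead larvae skipped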
Experimental: Tanguay_ZF_120hpf_legacy is a whole embryo, multiplexed endpoint assay using zebrafish larvae exposed for 120 hours post fertilization on a 96-well plate.Tanguay_ZF_120hpf_PFIN_legacy is one of one assay component(s) measured or calculated from the Tanguay_ZF_120hpf_legacy assay. It is designed to make measurements of zebrafish development as detected with brightfield microscopy of developing zebrafish embryos.Data from the assay component Tanguay_ZF_120hpf_PFIN_legacy was analyzed into 1 assay endpoints. This assay endpoint, Tanguay_ZF_120hpf_PFIN_legacy, was analyzed in the positive analysis fitting direction relative to DMSO as the negative control and baseline of activity. Using a type of morphology reporter, gain-of-signal activity can be used to understand changes in developmentals as they relate to the whole embryo. To generalize the intended target to other relatable targets, this assay endpoint is annotated to the zebrafish development intended target family, where the subfamily is pectoral fin morphogenesis.
Zebrafish husbandry: Tropical 5D wild-type adult zebrafish were housed in at an approximate density of 1000 per 100 gallon tank at the Sinnhuber Aquatic Research Laboratory, Oregon State University, Corvallis, OR. Each tank was kept at standard laboratory conditions of 28C on a 14-h light/10-h dark photoperiod in fish water consisting of reverse osmosis water supplemented with a commercially available salt (Instant Ocean). Spawning funnels were placed into the tanks the night prior, and embryos were collected and staged. To increase bioavailability, the chorion was enzymatically removed using pronase (63.6mg/ml, >/= 3.5U/mg, Sigma-Aldrich: P5147) at 4 hours post fertilization (hpf) using a custom automated dechorionator.Chemical exposures: Six hpf dechorionated embryos were placed 1 embryo per well in a 96-well plate prefilled with 90 ul of EM using automated embryo placement systems (AEPS). Ten microliters of each row of dilution plate 2 was added to 2 exposure plates. The final DMSO concentration used was 0.64% (vol/vol). Thirty-two embryos were also exposed to 5uM trimethyltin chloride (positive control). Plates were sealed to prevent evaporation and foil covered to reduce light exposure and kept in a 28C incubator. Embryos were statically exposed until 120 hpf. At 24 hpf, embryos were assessed for photomotor response using a custom photomotor response analysis tool (PRAT) and for developmental toxicity endpoints (MO24: mortality at 24 hpf, DP: developmental progression, SM: spontaneous movement, and NC: notochord distortion). At 120 hpf, locomotor activity was measured using Viewpoint Zebralab and assessed for 18 endpoints. Zebrafish acquisition and analysis program (ZAAP), a custom program designed to inventory, acquire, and manage zebrafish data, was used to collect developmental endpoints as either present or absent (i.e., binary responses were recorded). If mortality occurred for an embryo (at either 24 or 120 hpf), the non-mortality endpoints were not measured.

Row | SMILES | outcome | AC50
1 | COCCO | inactive | –
2 | CC(C)CCCCCCc1ccc(O)cc1 | inactive | –
3 | C=CCOC(Cn1ccnc1)c1ccc(Cl)cc1Cl (stereo not given) | inactive | –
4 | S=C([S-])NCCNC(=S)[S-].[Mn+2] | inactive | –
5 | O=C(O)c1ccccc1 | inactive | –
6 | O=C(c1ccccc1)C1CCCCC1 | inactive | –
7 | CCSC(=O)N(CC(C)C)CC(C)C | inactive | –
8 | CCNc1nc(N)nc(Cl)n1 | inactive | –
9 | CCCN(CCC)c1c([N+](=O)[O-])cc(C(F)(F)F)c(N)c1[N+](=O)[O-] | inactive | –
10 | Oc1ccc(C(c2ccc(O)cc2)C(Cl)(Cl)Cl)cc1 | inactive | –
11 | CCCCOCCOCCOCc1cc2c(cc1CCC)OCO2 | inactive | –
12 | CCCCC(CC)CN1C(=O)C2C3C=CC(C3)C2C1=O (stereo not given) | inactive | –
13 | CCCOC(=O)NCCCN(C)C | inactive | –
14 | Cc1nn(C)c(Oc2ccccc2)c1C=NOCc1ccc(C(=O)OC(C)(C)C)cc1 | inactive | –
15 | C[C@]12CC[C@@H]3c4ccc(O)cc4C[C@@H](CCCCCCCCCS(=O)CCCC(F)(F)C(F)(F)F)[C@H]3[C@@H]1CC[C@@H]2O (stereo not given in full) | inactive | –
16 | CC(C)(c1ccc(O)cc1)c1ccc(O)cc1 | inactive | 29.8 µM (active) and 37.2 µM (active)
17 | COc1c(Cl)ccc(Cl)c1C(=O)O | inactive | –
18 | CCOC(=O)NCCOc1ccc(Oc2ccccc2)cc1 | inactive | –
19 | CCOC(=O)c1ccc(O)cc1 | inactive | –
20 | CCOC(=O)C(C)Oc1ccc(Oc2cnc3cc(Cl)ccc3n2)cc1 (stereo not given) | inactive | –

Row | SMILES | outcome | AC50
21 | c1ccc2[nH]c(-c3cscn3)nc2c1 | inactive | –
22 | COC(=O)CSc1cc(N=c2sc(=O)n3n2CCCC3)c(F)cc1Cl | inactive | –
23 | OB(O)O | inactive | –
24 | CCCCOC(=O)[C@@H](C)Oc1ccc(Oc2ccc(C(F)(F)F)cn2)cc1 | inactive | –
25 | CCC(C)OC(=O)N1CCCCC1CCO (stereo not given) | inactive | –
26 | CCCOC(=O)c1ccc(C(=O)OCCC)nc1 | inactive | –
27 | N#CSCSc1nc2ccccc2s1 | inactive | –
28 | CCCCCOC(=O)COc1cc(N2C(=O)C3=C(CCCC3)C2=O)c(F)cc1Cl | inactive | –
29 | N[C@@H](Cc1cc(I)c(Oc2ccc(O)c(I)c2)c(I)c1)C(=O)O | inactive | –
30 | CCCCCCC(C)OC(=O)COc1nc(F)c(Cl)c(N)c1Cl (stereo not given) | inactive | –
31 | COC(=O)c1ccc(I)cc1S(=O)(=O)NC(=O)Nc1nc(C)nc(OC)n1 | inactive | –
32 | CSC(=O)c1cccc2nnsc12 | inactive | –
33 | O=C(c1ccc(O)cc1O)c1ccc(O)cc1O | inactive | –
34 | CC(C)(C)[C@@H](O)[C@@H](Cc1ccc(Cl)cc1)n1cncn1 | inactive | –
35 | CN(C)C(=O)Nc1ccc(Cl)c(Cl)c1 | inactive | –
36 | CC(=O)S[C@@H]1CC2=CC(=O)CC[C@]2(C)[C@H]2CC[C@@]3(C)[C@@H](CC[C@@]34CCC(=O)O4)[C@H]12 | inactive | –
37 | S=C(S)NCCNC(=S)S.[Mn+2].[S-]C([S-])=NCCN=C([S-])[S-].[Zn+2] | inactive | –
38 | CCN(Cc1c(F)cccc1Cl)c1c([N+](=O)[O-])cc(C(F)(F)F)cc1[N+](=O)[O-] | inactive | –
39 | CC1(C)C(C=C(Cl)Cl)C1C(=O)OCc1cccc(Oc2ccccc2)c1 (stereo not given) | inactive | –
